Screen size: about 1,400 compounds; about 30 (2%) were called active. Another 15% or so got no clear call; they are omitted. Calls follow the shape of the dose curve; as a rule, active = well fitted inhibition curve with a large enough effect; inconclusive = small, poorly fitted or top-dose-only effect; inactive = flat fitted curve, though single readings scatter. For the sample, actives were picked, then their nearest neighbours and some compounds at random.
% is scaled to controls: 0 for no effect and ±100 for the full control effect; potency is read from the fitted curve at half-maximal effect.

This test is described as follows: Firefly Luciferase Counterscreen for Inhibitors of ATXN expression. As to conditions: luminescence; series mostly up to 57.5 µM; activity change, negative = inhibition: at the top concentration. From the text:
University of Utah School of Medicine, Salt Lake City, Utah
Spinocerebellar ataxia type 2 (SCA2) is a multisystem neurodegenerative disease caused by a dominantly acting mutation leading to expansion of a polyQ domain in the ataxin-2 protein (ATXN2). SCA2 patients develop progressive ataxia and later lose function in other neuronal systems. Prominent parkinsonian signs develop in some patients. Like many neurodegenerative disorders, no symptomatic or disease-modifying treatments are known.
The primary objective of the proposed research is to identify compounds inhibiting ATXN2 expression and to test them for efficacy in SCA2 mouse models. We have developed a cell-based assay paired with an in vivo mouse model using identical luciferase expression constructs. This approach takes advantage of an ATXN2-luciferase transgene, with the luciferase gene flanked by the upstream and downstream portions of the ATXN2 gene. Here we describe a 5-7 dose quantitative high thoroughput screen (qHTS) for compounds lowering ATXN2 expression. We screened the NIH Molecular Libraries Small Molecule Repository (MLSMR) and NCGC's mechanistically annotated (MIPE) and drug repurposing (NPC) collections of compounds for lowering expression of an ATXN2-luciferase reporter in HEK-293 cells. The assay is a multiplexed cell viability assay to ensure target reduction in the absence of cytotoxicity. Secondary qHTS assays included a CMV-luciferase reporter expressed in HEK-293 cells as well as a biochemical assay using recombinant luciferase to detect inhibitors of the reporter enzyme. Compounds that inhibit ATXN2 expression but is not cytotoxic were selected for confirmatory and secondary screens.
PROTOCOL TABLE (as described by Inglese J, Shamu CE and Guy RK. 2007)
SEQUENCE No. (e.g., 1, 2, 3, etc.); […] (e.g., Cells, Incubation, Reagent, etc.); VALUE; DESCRIPTION.
2; Compounds; 23 nL; Kalypsis pintool (Wako USA) equipped with a 1536-well pin head.
3; Enzyme; 1 uL; recombinant firefly luciferase (prepared in 50 mM Tris HCl pH7.5, 10 mM MgCl2, 0.05% BSA, 0.01% Tween20) at final concentration of 10 nM. Wells containing buffer only were used as control (set as 100% inhibition when normalizing data).
4; Incubation; 10 min; room temperature.
5; Detection; Luminescence; Viewlux plate reader (PerkinElmer).
NOTES (numbers refer to Sequence numbers above)
1. Luciferase substrate is added to 1536 well, Greiner white assay plate. Evaporation was prevented by covering assay plates with metal lids containing holes to allow gas diffusion.
2. Compounds were added in a dose response manner with the final concentrations of 57, 11.4, 2.28, 0.46, 0.091, 0.018, 0.0037 uM. Vehicle-only plates, with DMSO being pin-transferred to columns 5-48, were inserted uniformly at the beginning and the end of each library to monitor and record any shifts in assay performance.
3. Recombinant firefly luciferase (10 nM final concentration) is added to the assay plate.
5. End-point luminescence is then measured on the Viewlux (PerkinElmer) imager equipped with a clear emission filter using a 2 sec exposure.
Inglese J, Shamu CE and Guy RK, Reporting data from high throughput screening of small molecule libraries, Nature Chemical Biology, 2007, 3(8): 438-441. doi.org/10.1038/nchembio0807-438.
For the molecule `CCc1nn2cc(C(=O)c3cc(Cl)ccc3O)cnc2c1-c1ccc(F)cc1`, the “activity change, negative = inhibition” value was -7.19% (inactive). Take `CCN1CCS/C1=C\C=C\C1=[N+](CC)CCS1`: the “activity change, negative = inhibition” value is -3.22% (inactive). Regarding `NC(Cc1ccc(F)cc1)c1csc(NC(=O)NC(c2ccccc2)c2ccccc2)n1` (stereo not given), the “activity change, negative = inhibition” value was 2.44% (inactive).

With `Cn1c2ccccc2c(=O)c2c(=O)n(C3CCCCC3)c(-c3cccs3)nc21`, the “activity change, negative = inhibition” value is -7.28% (inactive). Still for that read-out and setting: the value for `CC1(C)Cc2ccccc2C(NNC(=O)c2ccccn2)=N1` was 0.45% (inactive); that for `CC(=O)NC(c1ccccc1)c1cc(Cl)c2cccnc2c1O` (stereo not given) was -12.7% (inactive).

Regarding `CN(c1ccccc1)S(=O)(=O)c1cccc(NC(=O)c2cc(=O)c3ccccc3o2)c1`, the “activity change, negative = inhibition” value is -0.345% (inactive). Still for that read-out and setting: the value for `Cn1c(=O)c2c(nc(CN3CCN(Cc4ccccc4)CC3)n2Cc2ccc(Cl)cc2)n(C)c1=O` was 0.959% (inactive); that for `Cc1cccn2c(=O)c(/C=C(\C#N)C(N)=O)c(N3CCN(c4cccc(Cl)c4)CC3)nc12` was 0.85% (inactive); that for `COc1cccc(S(=O)(=O)NCc2ccc(C(=O)Nc3cccc(Cl)c3)cc2)c1` was -2.18% (inactive). Same read-out and setting: next, `Cc1cc(C(=O)N/N=C/c2ccc([N+](=O)[O-])s2)n[nH]1`: -6.06% (inactive); `CCCCOC(=O)/C=C\C(=O)NC(N)=O`: 1.17% (inactive); `O=C(Nc1cccc(Br)c1)c1cccc(OC(=S)N2CCOCC2)c1`: -13.5% (inactive). On the same count and under the same terms, next, `Cc1cc(O)c(C)c(O)c1/C=N/NC(=O)c1cccnc1`: -2.83% (inactive).

For `C[C@@H](CN1C2=NC[C@H](Cc3ccccc3)N2C[C@H]1Cc1ccc(O)cc1)NC(=O)CCC1CCCCC1`, the “activity change, negative = inhibition” value is 1.67% (inactive). The same measure, in the same setting: the value for `O=C(Nc1ccc(N2CCN(C(=O)c3cccs3)CC2)c(Cl)c1)c1cccnc1` was -0.903% (inactive); that for `Clc1ccc2nc(-c3ccccn3)c(Nc3ccc4c(c3)OCO4)n2c1` was -0.752% (inactive); that for `Cc1nc2c(OCc3ccc(C(F)(F)F)cc3)cccn2c1N(C)C(=O)CCC1CCCC1` was -4.05% (inactive). In the case of `O=C(N/N=C(\c1ccccc1)c1ccccn1)c1ccccc1Cl`, the “activity change, negative = inhibition” value is -10.3% (inactive). On the same count and under the same terms, next, `COc1cccc2c1C1COC3C4CC(C(=O)O)C(C(C2)N13)N4C` (stereo not given): 2.05% (inactive). Same read-out and setting: the value for `S=C(NCc1cccnc1)Nc1ccc(Oc2ccc(Cl)cc2)cc1` was -0.796% (inactive); that for `COc1ccc(C(NC(C)=O)c2cc(Cl)c3cccnc3c2O)cc1OC` (stereo not given) was -18.1% (inactive); that for `C/C(=N\NC(=O)Cc1ccc(Cl)cc1)c1ccccc1O` was -5.39% (inactive). Same read-out and setting: the value for `CCCCOc1ccc(CSC(=N)N)cc1Cl` was -4.4% (inactive); that for `CC1(C)Cc2ccccc2C2=NNC(=O)C2=N1` was -3.52% (inactive).

With `Cn1c(CO)cnc1SCC(=O)c1ccc(Br)cc1`, the “activity change, negative = inhibition” value is -8.93% (inactive). Consider `Cc1cc(/C=N/n2c(COc3ccccc3)nc3ccccc3c2=O)c(O)c([N+](=O)[O-])c1`, for which the Potency is 15.8 µM (active). For the molecule `CN1OC[C@@H]2CN[C@H](c3ccc(-c4cc5ccccc5o4)cc3)C[C@@H]21`, the Potency is 0.316 µM (active).

On to `CCC(c1nnnn1C1CCCC1)N(Cc1cccs1)Cc1cc2cc(C)ccc2[nH]c1=O` (stereo not given), for which the “activity change, negative = inhibition” value is 2.95% (inactive). Consider `Cc1ccc(S(=O)(=O)Nc2ccc(O)c3cccnc23)cc1`, for which the “activity change, negative = inhibition” value was -7.92% (inactive).

For `COc1ccc(-c2cc(C3CCN(c4ccc(C(C)=O)cc4[N+](=O)[O-])CC3)[nH]n2)cc1`, the “activity change, negative = inhibition” value is -6.65% (inactive). Same read-out and setting: next, `CCCCn1c(=N)n(CCOc2ccc(C)cc2)c2ccccc21`: 2.78% (inactive). Same read-out and setting: the value for `Oc1ccccc1C(Nc1nccs1)c1ccc2cccnc2c1O` (stereo not given) was -4.63% (inactive). Take `O=C(NC1=CC(=O)c2ccccc2C1=O)c1ccccc1`: the Potency is 12.6 µM (active). For the molecule `O=C1c2cccc3cc([N+](=O)[O-])cc(c23)C(=O)N1CCN1CCCC1`, the “activity change, negative = inhibition” value was 1.39% (inactive). The same measure, in the same setting: next, `NC(Cc1ccc(C(F)(F)F)cc1)c1csc(Nc2ccc(C(=O)c3ccccc3)cc2)n1` (stereo not given): 0.547% (inactive).

With `O=[N+]([O-])c1ccc(NC(c2ccccc2)c2ccc3cccnc3c2O)cc1` (stereo not given), the “activity change, negative = inhibition” value is 0.892% (inactive).

For the molecule `Clc1ccc2c(NCc3ccccc3)ccnc2c1`, the “activity change, negative = inhibition” value is -5.63% (inactive). Still for that read-out and setting: the value for `Cc1ccc(C(NC(=O)C2CCN(Cc3ccc(Cl)c(Cl)c3)CC2)c2ccccn2)cc1` (stereo not given) was -2.96% (inactive). Still for that read-out and setting: next, `S=C(Nc1cc(Cl)ccc1Oc1ccccc1)N1CCN(c2ccccn2)CC1`: -1.6% (inactive). As to `CC(=O)Oc1ccc(N(C(C)=O)S(=O)(=O)c2ccc(Cl)cc2)c2ccccc12`, the “activity change, negative = inhibition” value is -17.1% (inactive). `CC(=O)Oc1ccc(N(C(C)=O)S(=O)(=O)c2ccc(C)cc2C)c2ccccc12`: the “activity change, negative = inhibition” value was -6.82% (inactive). For `O=C(N/N=C/c1sc(N2CCOCC2)nc1-c1ccccc1)c1ccccc1O`, the “activity change, negative = inhibition” value is -18.3% (inactive). Still for that read-out and setting: next, `CC(C)n1cnc2c(N(C)c3ccccc3)nc(N(CCN(C)C)Cc3ccccc3)nc21`: 0.895% (inactive); `CNC(=O)c1sc(N2N=C3/C(=C/c4ccccc4)CCCC3C2c2ccccc2)nc1C` (stereo not given): -2.34% (inactive); `CC(C)C1C(=O)N(Cc2cn(CCC3OCCO3)nn2)CCS(=O)(=O)N1Cc1ccc(-c2ccc(Cl)cc2)cc1` (stereo not given): -3.28% (inactive). Regarding `CS(=O)(=O)c1ccc(Nc2nc(C(N)Cc3ccc(Cl)cc3)cs2)cc1` (stereo not given), the “activity change, negative = inhibition” value was 0.635% (inactive).

On to `O=S(=O)(c1ccc(F)cc1)c1snnc1-c1ccccc1`, for which the “activity change, negative = inhibition” value is 1.44% (inactive). The same measure, in the same setting: next, `Cc1ccc(NC(=O)CN2C(=O)c3ccccc3S2(=O)=O)cc1C`: -22.2% (inactive); `O=C(N/N=C/c1ccc([N+](=O)[O-])s1)c1ccccc1`: -19.8% (inactive).
